The values that follow come from PubChem BioAssay (Tox21).

The nature of assay [1]: qHTS assay to identify small molecule agonists of the androgen receptor (AR) signaling pathway in the presence of an antagonist - cell viability counter screen (AID 1259379). Further: nearly all actives have a fitted effect of over 25% in size. Further: potency means the concentration at half of the fitted maximal effect. Put shortly: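 Viability counter screen: CellTiter-Fluor fluorescence, measured in the same wells as the luciferase read-out. MDA-kb2 cells, 3,000/well, with nilutamide at 3.0uM final and compounds at 15 concentrations, 16 hr at 37C, 0% CO2.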
Background: qHTS replaces the single test concentration by a dilution series.

A short description of assay [2]: qHTS assay to identify small molecule agonists of the estrogen receptor beta (ER-beta) signaling pathway - cell viability counter screen (AID 1259380). Further: nearly all actives have a fitted effect of over 30% in size. Further: potency means the concentration at half of the fitted maximal effect. The method in brief: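 Luminescence read-out (CellTiter-Glo, 30 min, room temp) taken in the same wells as the beta-lactamase reporter assay; ER-beta-UAS-bla HEK293T cells exposed to DMSO-dissolved compounds for 16 hr at 37C in 2% charcoal-stripped FBS medium.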

Assay [3] in a line: qHTS assay to identify small molecule antagonists of the estrogen receptor beta (ER-beta) signaling pathway - cell viability counter screen (AID 1259382). Further: nearly all actives have a fitted effect of over 55% in size. Further: potency means the concentration at half of the fitted maximal effect. Put shortly: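 Luminescent ATP read-out (CellTiter-Glo, 30 min, RT) taken in the same wells as the bla reporter assay. HEK293T ER-beta-UAS-bla cells in 2% charcoal-stripped FBS were exposed to compounds with 1nM E2 for 16 hr at 37C.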

For assay [4], the target named is Estrogen receptor (Homo sapiens) (UniProt P03372). Put plainly: qHTS assay to identify small molecule agonists of the estrogen receptor alpha (ER-alpha) signaling pathway in the presence of an antagonist (AID 1259383; calls by dose curve; further: top concentration of the series differs between compounds; nearly all actives have a fitted effect of over 15% in size). The method in brief:
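Luciferase luminescence (ONE-Glo, 30min at room temperature) measured in VM7Luc4E2 cells after 22hr compound exposure at 15 concentrations, with 10.0nM ICI-182,780 final present; cells express endogenous ER-alpha and carry four EREs upstream of luciferase.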

The nature of assay [5]: qHTS assay to identify small molecule agonists or antagonists of the thyroid stimulating hormone receptor (TSHR) signaling pathway - wild type cell line counter screen (AID 1259384; calls by dose curve). The method in brief: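 Counter screen in untransfected Hek293: compounds (15-point titration, triplicate) plus phosphodiesterase inhibitor Ro20-1724 added after 18 h plating; 30 min RT. Intracellular cAMP via competitive d2/cryptate immunoassay, 1 h incubation.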

Assay [6] concerns the target Thyrotropin receptor (Homo sapiens) (UniProt P16473). Put plainly: qHTS assay to identify small molecule antagonists of the thyroid stimulating hormone receptor (TSHR) signaling pathway (AID 1259385; calls by dose curve; further: nearly all actives have a fitted effect of over 20% in size; further: potency means the concentration at half of the fitted maximal effect). The method in brief:
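Antagonist mode: compound-treated TSHR-expressing HEK293 cells were stimulated with 1.5 ng/mL TSH (final) in presence of Ro20-1724 for 30 min at RT. HTRF cAMP detection after 1 h; each compound tested at 15 concentrations, triplicate.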

For assay [7], the target named is Progesterone receptor (Homo sapiens) (UniProt P06401). In words: qHTS assay to identify small molecule agonists of the progesterone receptor (PR) signaling pathway (AID 1346784; calls by dose curve; further: nearly all actives have a fitted effect of over 30% in size). The method in brief:
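Seed PR-UAS-bla HEK 293T cells (2% charcoal-stripped FBS), incubate 6 hr at 37C; add compounds in DMSO, 16 hr at 37C; add LiveBLAzer B/G substrate, 2 hr RT; read fluorescence intensity.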

Assay [8] can be described thus: qHTS assay to identify small molecule antagonists of the progesterone receptor (PR) signaling pathway - cell viability counter screen (AID 1346798). Further: nearly all actives have a fitted effect of over 50% in size. Further: potency means the concentration at half of the fitted maximal effect. The method in brief: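 Measures cytotoxicity in parallel with the PR antagonist reporter read: HEK293T PR-UAS-bla cells get compound and R5020 for 16 hr, and remaining viable cells are quantified by CellTiter-Glo luminescence.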

A short description of assay [9]: qHTS assay to identify small molecule agonists of the progesterone receptor (PR) signaling pathway - cell viability counter screen (AID 1346799; calls by dose curve; further: nearly all actives have a fitted effect of over 45% in size; further: potency means the concentration at half of the fitted maximal effect). The method in brief: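 Using the same plates as the PR reporter screen, HEK293T PR-UAS-bla cells received compounds for 16 hr at 37C and were then lysed with CellTiter-Glo; luminescence was read 30 min later at room temperature.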

Assay [10] can be described thus: qHTS assay to identify small molecule antagonists of the TGF-beta/Smad signaling pathway - cell viability counter screen (AID 1346824). Further: nearly all actives have a fitted effect of over 50% in size. Further: potency means the concentration at half of the fitted maximal effect. Put shortly: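 Cytotoxicity counter-screen run in the same wells as the beta-lactamase Smad reporter read: CellTiter-Glo luminescence after 30 min at room temperature. HEK 293T SBE-bla cells had 5 hr compound exposure at 37 C with TGF-beta1 (0.25 ng/mL stock).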

Assay [11] deals with Thyrotropin-releasing hormone receptor (Homo sapiens) (UniProt P34981). In words: qHTS assay to identify small molecule antagonists of the thyrotropin-releasing hormone receptor (TRHR) signaling pathway (AID 1346877; active means well fitted inhibition curve with a large enough effect in the repeat runs, not every such curve was filed as active; further: series mostly up to about 51 µM). The method in brief:
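HEK293/TRHR cells, 18 h, 37 °C; Ca2+ dye 2 h; cpd 5 min RT; TRH 1 nM final; fluorescence read 3 min, 1 s intervals; 15 concs, triplicate.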

Assay [12] shares this target. Put plainly: qHTS assay to identify small molecule agonists of the thyrotropin-releasing hormone receptor (TRHR) signaling pathway (AID 1346891; calls by dose curve;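 further: HEK293 cells expressing TRHR with calcium dye readout; series mostly up to about 58 µM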). The method in brief:
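Overnight-plated (18 h, 37 °C, 5% CO2) TRHR-Hek293 cells; 2 h calcium dye at 37 °C; compound in DMSO; 3-min kinetic fluorescence read.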

Assay [13] in a line: Human pregnane X receptor (PXR) small molecule agonists, qHTS cell viability counter screen (AID 1346977). Further: nearly all actives have a fitted effect of over 50% in size. Further: potency means the concentration at half of the fitted maximal effect. Put shortly: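 After a 5hr pre-incubation, PXR-Luc HepG2 cells received compounds plus positive control in DMSO and were kept 24hr at 37C. Cell viability was quantified by fluorescence from CellTiter-Fluor added for the final hour.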
The nature of assay [14]: Caspase-3/7 induction in HepG2 cells by small molecules, qHTS assay (AID 1346978). Further: nearly all actives have a fitted effect of over 15% in size. Further: potency means the concentration at half of the fitted maximal effect. The method in brief: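 Caspase-3/7 induction was measured by Caspase-Glo 3/7 luminescence (30 min, room temperature) after a 17 hr compound exposure of wild-type HepG2 cells seeded at 2,000 per well and pre-incubated 5 hr.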
Assay [15] can be described thus: Caspase-3/7 induction in CHO-K1 cells by small molecules, qHTS cell viability counter screen (AID 1346979). Further: nearly all actives have a fitted effect of over 35% in size. Further: potency means the concentration at half of the fitted maximal effect. The method in brief:
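Multiplexed with Caspase-Glo 3/7 in CHO-K1 cells, this counter screen added CellTiter-Fluor after 16hr of compound exposure and recorded fluorescence 1hr later.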

A short description of assay [16]: qHTS assay to identify small molecule agonists of the TGF-beta/Smad signaling pathway - cell viability counter screen (AID 1346829). Further: nearly all actives have a fitted effect of over 45% in size. Further: potency means the concentration at half of the fitted maximal effect. Put shortly: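 Here the cytotoxicity of library compounds is measured in SBE-bla HEK 293T cells treated for 5 hr, using CellTiter-Glo added to wells already read for the beta-lactamase reporter.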
Assay [17] can be described thus: qHTS assay to identify small molecule agonists of the TGF-beta/Smad signaling pathway (AID 1346859; active means well fitted activation curve with a large enough effect in the signal ratio in the repeat runs, not every such curve was filed as active; the % refers to the signal ratio; further: series mostly up to about 77 µM). Put shortly: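 Beta-lactamase reporter activity downstream of Smad binding elements was measured in stably transfected HEK 293T cells; compounds were incubated for 5 hr, substrate for 2 hr at room temperature.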
Assay [18] is described as follows: qHTS assay to identify small molecule agonists of the estrogen receptor alpha (ER-alpha) signaling pathway in the presence of an antagonist - cell viability counter screen (AID 1259386). Further: nearly all actives have a fitted effect of over 30% in size. Further: potency means the concentration at half of the fitted maximal effect. Put shortly: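 Read-out: CellTiter-Fluor fluorescence after 1hr reagent incubation, measured in the same wells as the luciferase readout. VM7Luc4E2 cells were exposed to 15 compound concentrations with 10.0nM ICI-182,780 for 22hr at 37C.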

Assay [19] deals with Progesterone receptor (Homo sapiens) (UniProt P06401). In words: qHTS assay to identify small molecule antagonists of the progesterone receptor (PR) signaling pathway (AID 1346795; active means well fitted inhibition curve with a large enough effect in the signal ratio in the repeat runs, not every such curve was filed as active; the % refers to the signal ratio). The method in brief:
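Screening used a GripTite HEK293T line with PR-responsive UAS-beta-lactamase. Cells were challenged with compound in the presence of 1 nM R5020 final for 16 hr at 37C; B/G FRET substrate, 2 hr room temperature, fluorescence.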

Inconclusive results are not listed. Active and inactive are the calls of the source. Unless noted, the call rests on the fitted dose curve; in most records, active means well fitted curve in the direction sought with a large enough effect in the repeat runs; inconclusive means weak or mixed curves; inactive means no such curve, though single readings can be large; an effect the other way counts as inactive or inconclusive.

Chain of Thyrotropin-releasing hormone receptor (Homo sapiens) (P34981 whole entry, looked up): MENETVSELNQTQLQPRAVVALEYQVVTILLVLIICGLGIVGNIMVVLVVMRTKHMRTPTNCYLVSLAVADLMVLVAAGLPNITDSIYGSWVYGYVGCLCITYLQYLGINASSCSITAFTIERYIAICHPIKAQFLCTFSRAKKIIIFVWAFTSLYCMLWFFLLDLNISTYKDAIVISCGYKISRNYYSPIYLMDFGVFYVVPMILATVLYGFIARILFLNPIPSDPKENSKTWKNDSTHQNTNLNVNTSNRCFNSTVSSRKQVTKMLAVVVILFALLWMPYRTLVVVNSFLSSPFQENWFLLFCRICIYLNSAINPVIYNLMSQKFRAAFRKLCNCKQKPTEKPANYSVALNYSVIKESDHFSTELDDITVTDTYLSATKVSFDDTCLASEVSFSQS
Chain of Progesterone receptor (Homo sapiens) (P06401 whole entry, looked up): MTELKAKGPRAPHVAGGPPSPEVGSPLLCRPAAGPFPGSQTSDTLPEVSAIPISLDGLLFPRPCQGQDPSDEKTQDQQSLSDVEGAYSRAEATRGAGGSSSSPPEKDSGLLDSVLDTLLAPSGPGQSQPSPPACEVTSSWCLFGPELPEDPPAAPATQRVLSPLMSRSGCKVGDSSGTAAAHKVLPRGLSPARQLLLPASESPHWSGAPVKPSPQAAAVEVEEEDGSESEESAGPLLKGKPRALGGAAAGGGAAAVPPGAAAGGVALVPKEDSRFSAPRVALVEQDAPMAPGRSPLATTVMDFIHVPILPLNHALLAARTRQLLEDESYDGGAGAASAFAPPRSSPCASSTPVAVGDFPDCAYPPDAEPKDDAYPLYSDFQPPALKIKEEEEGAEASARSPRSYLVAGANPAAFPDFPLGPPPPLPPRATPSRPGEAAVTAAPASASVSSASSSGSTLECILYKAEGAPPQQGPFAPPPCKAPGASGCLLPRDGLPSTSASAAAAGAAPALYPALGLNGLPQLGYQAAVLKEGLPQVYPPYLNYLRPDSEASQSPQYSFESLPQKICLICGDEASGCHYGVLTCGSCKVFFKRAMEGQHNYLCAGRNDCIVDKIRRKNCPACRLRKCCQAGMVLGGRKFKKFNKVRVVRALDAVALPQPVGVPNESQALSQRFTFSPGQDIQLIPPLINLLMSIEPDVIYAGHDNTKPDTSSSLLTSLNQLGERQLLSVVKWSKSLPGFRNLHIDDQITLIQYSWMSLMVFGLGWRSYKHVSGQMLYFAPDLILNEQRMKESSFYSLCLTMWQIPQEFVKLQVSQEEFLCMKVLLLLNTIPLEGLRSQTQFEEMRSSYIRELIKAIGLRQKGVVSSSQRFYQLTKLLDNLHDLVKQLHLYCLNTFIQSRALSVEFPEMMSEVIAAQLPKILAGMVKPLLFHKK
Chain of Thyrotropin receptor (Homo sapiens) (P16473 whole entry, looked up): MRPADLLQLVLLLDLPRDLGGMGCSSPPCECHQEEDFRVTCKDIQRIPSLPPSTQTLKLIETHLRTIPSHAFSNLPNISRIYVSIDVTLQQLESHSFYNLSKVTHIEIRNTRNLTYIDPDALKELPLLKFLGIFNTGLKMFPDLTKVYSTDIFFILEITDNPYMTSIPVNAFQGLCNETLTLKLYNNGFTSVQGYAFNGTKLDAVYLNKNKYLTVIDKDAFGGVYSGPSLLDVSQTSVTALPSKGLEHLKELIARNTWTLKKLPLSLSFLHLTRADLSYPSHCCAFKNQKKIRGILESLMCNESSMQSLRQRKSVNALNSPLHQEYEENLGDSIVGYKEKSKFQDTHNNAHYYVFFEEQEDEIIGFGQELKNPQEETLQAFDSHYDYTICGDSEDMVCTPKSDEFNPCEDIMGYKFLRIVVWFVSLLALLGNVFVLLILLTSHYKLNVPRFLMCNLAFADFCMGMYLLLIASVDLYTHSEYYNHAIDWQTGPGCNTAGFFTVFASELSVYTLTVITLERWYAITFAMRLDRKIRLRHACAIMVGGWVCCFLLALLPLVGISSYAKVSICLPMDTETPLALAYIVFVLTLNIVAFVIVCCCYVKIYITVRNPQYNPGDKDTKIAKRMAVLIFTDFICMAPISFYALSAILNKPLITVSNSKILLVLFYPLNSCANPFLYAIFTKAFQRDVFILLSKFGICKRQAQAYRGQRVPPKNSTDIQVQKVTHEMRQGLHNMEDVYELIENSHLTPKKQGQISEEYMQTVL
Chain of Estrogen receptor (Homo sapiens) (P03372 whole entry, looked up): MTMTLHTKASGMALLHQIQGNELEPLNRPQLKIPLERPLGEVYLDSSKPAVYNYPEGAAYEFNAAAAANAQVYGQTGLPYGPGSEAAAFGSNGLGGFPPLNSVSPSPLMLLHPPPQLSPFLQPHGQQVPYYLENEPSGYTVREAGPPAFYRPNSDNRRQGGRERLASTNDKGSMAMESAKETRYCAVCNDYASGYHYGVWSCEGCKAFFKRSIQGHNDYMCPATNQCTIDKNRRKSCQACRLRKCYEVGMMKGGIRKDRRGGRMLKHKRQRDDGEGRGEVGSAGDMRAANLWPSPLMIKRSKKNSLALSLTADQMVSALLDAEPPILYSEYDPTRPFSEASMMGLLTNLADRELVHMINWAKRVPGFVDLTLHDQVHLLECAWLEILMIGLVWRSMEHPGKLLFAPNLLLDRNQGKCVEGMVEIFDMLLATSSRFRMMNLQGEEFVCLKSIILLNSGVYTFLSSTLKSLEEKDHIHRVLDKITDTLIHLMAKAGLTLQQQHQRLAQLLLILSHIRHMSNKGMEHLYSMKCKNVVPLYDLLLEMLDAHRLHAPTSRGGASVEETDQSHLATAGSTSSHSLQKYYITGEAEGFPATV

With `Cc1cc(Br)ccc1NC(=O)CCl`, the Potency is 54.5 µM (active) in assay [1]; 30.6 µM (active) in assay [2]; 30.6 µM (active) in assay [3]; 15.4 µM (active) in assay [8]; 27.3 µM (active) in assay [9]; 54.5 µM (active) in assay [13]. Moreover, the Potency in assay [15] was 21.7 µM (active). Moreover, the Potency entry in assay [4], in assay [5], in assay [6], in [10], in assay [11] and in assay [12] was “inactive” throughout. In addition, in [14], the Potency entry is “inactive”. The call in [7] was inactive.
Regarding `[Cl][Dy]([Cl])[Cl]`, the Potency result in assay [1], in assay [2], in assay [3], in [4], in [5] and in assay [6] was “inactive” throughout. Moreover, the Potency result in assay [9], in assay [10], in [16], in assay [11], in assay [12] and in [13] was “inactive” throughout. Besides, the Potency result in [14] and in [15] was “inactive” each time. Further, the compound was classed as inactive in assay [7] and in [17].
`CC(C)=CCC[C@H](C)CC=O`: the Potency entry in [1], in assay [2], in assay [3], in [5], in assay [6] and in assay [18] was “inactive” in each case. The Potency entry in assay [19], in [8], in [9], in assay [10], in assay [16] and in assay [13] was “inactive” throughout. The Potency result in assay [14] and in assay [15] was “inactive” in each case. Also, the compound was classed as inactive in assay [7] and in assay [17].
Regarding `CCCCCN=C(N)N/N=C/c1c[nH]c2ccc(OC)cc12`, the Potency in assay [1] was 13.3 µM (active); in assay [2], 16.8 µM (active); in [3] it was 16.8 µM (active); in assay [6], 29.8 µM (active); in assay [18], 33.5 µM (active); in assay [8], 23.7 µM (active). For the same compound, the Potency in assay [10] is 26.8 µM (active); in assay [16], 23.9 µM (active); in assay [13] it was 18.8 µM (active); in [14] it was 11.9 µM (active); in assay [15], 29.8 µM (active). Moreover, the Potency entry in assay [5], in [11] and in assay [12] was “inactive” in each case.
Consider `O=C1OC(=O)c2cc(-c3ccc4c(c3)C(=O)OC4=O)ccc21`, for which the Potency entry in assay [1], in assay [2], in assay [3], in assay [5], in assay [6] and in assay [18] was “inactive” throughout. In addition, the Potency entry in assay [19], in assay [8], in [10], in assay [16], in [11] and in assay [12] was “inactive” each time. Also, the Potency entry in assay [14] and in assay [15] was “inactive” throughout. Moreover, the compound was classed as inactive in assay [7] and in assay [17].
`CC/C=C(\C)C=O`: the Potency result in assay [1], in [2], in assay [3], in assay [4], in [5] and in assay [6] was “inactive” throughout. The Potency result in assay [18], in assay [19], in [8], in assay [9], in [16] and in assay [11] was “inactive” throughout. Besides, the Potency result in [12], in assay [13], in [14] and in [15] was “inactive” each time. Moreover, the compound was classed as inactive in assay [7] and in assay [17].
Take `Cc1ccc(C=O)cc1`: the Potency entry in assay [1], in assay [2], in [3], in [4], in assay [5] and in [6] was “inactive” each time. Besides, the Potency result in assay [18], in assay [19], in [8], in [9], in assay [16] and in assay [11] was “inactive” each time. Moreover, the Potency entry in assay [12], in assay [13], in assay [14] and in [15] was “inactive” each time. Further, the compound was called inactive in assay [7] and in assay [17].
As to `Nc1ccc(F)c([N+](=O)[O-])c1`, the Potency entry in assay [1], in assay [2], in assay [3], in [4], in [5] and in [6] was “inactive” in each case. Besides, the Potency entry in [18], in assay [8], in assay [10], in assay [16], in assay [11] and in assay [12] was “inactive” in each case. In addition, the Potency result in [13], in [14] and in [15] was “inactive” in each case. For the same compound, the call in assay [7] and in assay [17] was inactive.
For `CN1CCN(c2ccccc2/C=C2\SCCN(c3ccc(Cl)c(Cl)c3)C2=O)CC1`, the Potency is 48.6 µM (active) in [1]; 30.6 µM (active) in assay [2]; 61.1 µM (active) in assay [3]; 68.6 µM (active) in assay [18]; 27.3 µM (active) in assay [13]; 61.1 µM (active) in assay [14]. Further, in assay [15], the Potency is 61.1 µM (active). Moreover, the Potency result in assay [4] and in assay [5] was “inactive” throughout.
